Screening data deposited in PubChem by National Center for Advancing Translational Sciences (NCATS).
TRHR ag – agonists of human TRH receptor. P34981. hit rate 0.18% among 360,000. AID 493084. TRHR cells, calcium flux fluo-8, FDSS agonist mode. activation, % at 2 µM; further: 0% is about no effect
Target sequence (P34981 whole entry, looked up): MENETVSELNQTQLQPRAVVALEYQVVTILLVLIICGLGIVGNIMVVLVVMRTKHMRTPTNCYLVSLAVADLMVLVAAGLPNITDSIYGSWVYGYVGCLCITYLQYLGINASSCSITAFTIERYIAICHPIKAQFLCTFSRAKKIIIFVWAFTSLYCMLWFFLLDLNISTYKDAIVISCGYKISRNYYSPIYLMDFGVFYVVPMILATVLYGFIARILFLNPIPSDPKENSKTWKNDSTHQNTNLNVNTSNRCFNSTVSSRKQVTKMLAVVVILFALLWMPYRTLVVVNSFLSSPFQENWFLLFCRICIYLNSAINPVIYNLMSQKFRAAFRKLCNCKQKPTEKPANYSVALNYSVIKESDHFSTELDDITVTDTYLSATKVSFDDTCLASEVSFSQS
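TRHR-expressing cells loaded with fluo-8 calcium dye; 23 nL library compound pin-transferred, kinetic FDSS fluorescence (Ex 480/Em 530) recorded about 180 s for agonist-induced calcium release, before a 10 nM TRH EC20 addition for potentiator mode.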
D1 antagonist – human D1 dopamine receptor antagonism; P21728; HEK293 TREx D1 cells, calcium flux, dopamine EC80; hits give low values; activity change, negative = inhibition, % at 10 µM; hit rate 3.2% among 360,000; AID 504652; in the data active means activity change below about -30%; further: on the % scale 0 is the no-effect control and ±100 the full control effect
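Compound effects on dopamine-evoked calcium signalling were measured in tetracycline-induced HEK293 Trex D1 cells. Dopamine at EC80 followed a 180 s compound pre-read, and fluorescence was tracked kinetically for 180 s more.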
TRHR enhancer – allosteric enhancers of human TRH receptor; TRHR cells, fluo-8 calcium fluorescence, EC20 TRH enhancement; P34981; enhancement, % at 2 µM; hit rate 0.66% among 360,000; in the data active means enhancement above about 30%; further: 0% is about no effect
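Enhancer read-out: after compound pinning and an initial kinetic agonist-mode read, an EC20 of TRH (10 nM final) was injected and fluo-8 calcium signal (Ex 480/Em 530) followed at 1 s/cycle for 100 cycles in TRHR-expressing cells.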
D1 potentiator – enhances dopamine response at the human D1 receptor; P21728; HEK293 TREx D1 cells, calcium flux, dopamine EC20 potentiation; potentiation, % at 10 µM; hit rate 0.036% among 360,000; AID 504651; in the data active means potentiation above about 30%; further: 0% is about no effect
D1 agonist – agonists of human D1 dopamine receptor; P21728; HEK293 T-REx D1 cells, calcium flux, agonist mode; activation, % at 2 µM; hit rate 1% among 360,000; AID 504660; further: 0% is about no effect
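Inducible HEK293 T-REx D1 cells, force-coupled to calcium signalling, were plated at 4000 cells/well with tetracycline and held overnight at 30 C. After no-wash calcium dye loading, compound-evoked calcium rise over 180 s flagged agonists.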
Numbers without * were called inactive; . = not tested or not shown. A selection: hits, their analogues and other compounds. The true share with any hit is near 4.7%. Unless noted, no stated cut-off is given here; in the data, active means activation above about 30%; inactive means the rest.

SMILES | TRHR ag | D1 antagonist | TRHR enhancer | D1 potentiator | D1 agonist
N#Cc1c(-n2ncnc2-c2ccccc2C(F)(F)F)sc2c1CCCCC2 | -0.2 | -23.6 | -2.3 | -0.7 | -0.1
O=C(CCCC(=O)c1ccc(F)cc1)c1ccc(F)cc1 | 1.2 | -1.7 | -3.8 | 1.8 | 3.5
COc1ccc(-c2ccc(NS(=O)(=O)c3cccc(Cl)c3)cc2)nn1 | -0.4 | 30.6 | 2.7 | 2.3 | 3.8
Fc1ccc(Nc2ncnc3onc(-c4cccc(Cl)c4)c23)c(F)c1 | 0.2 | -45.2* | -9.4 | -3.5 | -1.9
CC(=O)c1ccc(NC(=O)c2ccc(C)c(Br)c2)cc1 | -2.0 | -2.6 | 7.6 | -8.2 | 13.0
COc1ccc(C)cc1NC(=O)c1ccccc1NS(=O)(=O)c1ccc(Cl)s1 | 3.4 | -30.8* | -8.5 | -4.2 | 23.9
CN1CCN(C(=O)CCN2C(=O)c3ccccc3C2=O)CC1 | 1.5 | 3.4 | 4.8 | 7.7 | 1.1
CCc1cccc(NC(=O)Nc2cccs2)c1 | 1.6 | -18.7 | 2.5 | -9.1 | 9.7
COc1ccc2ccccc2c1-c1sc(Nc2ccccc2)n[n+]1-c1ccc(F)cc1 | 5.8 | -39.6* | -8.3 | -8.7 | 36.9*
CCOC(=O)c1sc2nc(C)nc(NCc3ccc(F)cc3)c2c1C | 1.1 | 2.6 | 1.8 | 0.8 | 4.1
COC(=O)[C@H](Cc1ccccc1)NC(=O)c1cc(COc2c(F)cccc2F)on1 | -0.5 | -19.6 | 3.4 | -0.6 | 31.0*
O=C(O)CCCCCNC(=O)CCn1cnc2ccccc2c1=O | 0.1 | -50.6* | -1.9 | -13.0 | 0.9
Cc1ccccc1OCC(=O)NCC(c1ccc(Cl)cc1)N1CCCCC1 (centres undefined) | -0.4 | 1.2 | 3.0 | -0.6 | 0.2
CNS(=O)(=O)c1cccc(C(=O)OCC(=O)c2c(N)n(C)c(=O)n(C)c2=O)c1 | -1.3 | -32.4* | 4.4 | 0.2 | 3.8
COc1cc(-c2noc(-c3cc(C)[nH]n3)n2)cc(OC)c1OC | 0.6 | -9.4 | -0.1 | 3.0 | 1.8
Cn1c(=O)n(C)c2cc(NC(=O)COc3ccc(Cl)cc3)ccc21 | -0.3 | -32.9* | 0.4 | -6.3 | 17.9
CN1C[C@@H]2C(c3ccc(C(F)(F)F)cc3)C3(c4ccccc4)CC2(C3)[C@H]1c1ccccc1 (some centres undefined) | 0.0 | 23.8 | 0.0 | 2.7 | 5.8
CC(NC(=O)CSc1nnc(-c2cc3cc(Cl)ccc3o2)n1C)c1ccccc1 (centres undefined) | -0.2 | -1.3 | 31.8* | -6.8 | -2.7
Cc1ccc(CNC(=O)c2cc3cc(C)ccc3n2C)cc1 | 1.2 | 9.4 | 10.2 | 1.0 | -0.3
O=S1(=O)[C@H]2C[C@@H]3CC[C@]2(CN1Cc1cccc(F)c1)O3 | -0.3 | -46.5* | -3.7 | -8.7 | 0.8
CCCCC(CC)CNC(=O)CCCCCn1c(=O)[nH]c2ccsc2c1=O (centres undefined) | -0.4 | 1.3 | -5.1 | -0.8 | 1.4
CC(=O)c1ccc(S(=O)(=O)N2CCN(C(=O)CSc3ccc(C)c(C)c3)CC2)cc1 | -2.1 | -34.0* | -2.5 | -8.0 | 10.5
COc1cccc(CNC(=O)c2c(C)nn(-c3ccc(F)cc3)c2-n2cccc2)c1 | 0.4 | -5.0 | -1.8 | -1.6 | 2.3
Cc1onc(-c2ccccc2)c1C(=O)OCC(=O)Nc1ccc(C#N)cc1 | 0.0 | -31.5* | -7.5 | -2.4 | 9.5
COc1ccc(C(=O)N2CCCCCC2)cc1OC1CCN(C(C)=O)CC1 | 0.2 | -67.0* | -0.3 | -11.4 | 4.5
SMILES | TRHR ag | D1 antagonist | TRHR enhancer | D1 potentiator | D1 agonist
COc1ccc(CNC(=O)CCc2c(C)nc3c(c(C)nn3-c3ccccc3)c2C)cc1 | -0.2 | -3.2 | -2.3 | -3.8 | 4.0
COc1cc(/C(C)=N/NC(=O)c2nnn(-c3nonc3N)c2-c2cccs2)ccc1O | 0.0 | -2.9 | -1.3 | 1.3 | 5.5
CCCCNC(=O)C1CCN(S(=O)(=O)c2ccc3c(ccn3CC)c2)CC1 | -0.3 | 1.6 | 5.2 | -2.1 | -1.0
COc1ccccc1Nc1sc(C(=O)c2ccc(C)cc2C)c(N)c1S(=O)(=O)c1ccccc1 | 0.7 | -2.5 | -1.2 | -4.1 | 6.5
OC(COc1ccc(Br)cc1)CN1CCN(c2ccccc2)CC1 (centres undefined) | 1.1 | -46.3* | -1.6 | -5.9 | 12.1
O=C(CCn1nnc2ccccc21)Nc1nnc(COc2ccccc2F)s1 | 0.3 | 16.8 | 31.7* | 4.1 | 2.9
C=CCOC(=O)C(C#N)c1nc2ccccc2nc1N1CCN(Cc2ccc3c(c2)OCO3)CC1 (centres undefined) | 2.1 | -32.4* | -0.3 | -13.9 | 12.0
COC(=O)CC(NS(=O)(=O)c1cccs1)c1ccc2c(c1)OCO2 (centres undefined) | 0.6 | -55.8* | -2.3 | 4.0 | 0.3
CC(=O)Nc1cc(C(N)=O)c(Cl)cc1Cl | 0.5 | -31.3* | -3.3 | -9.2 | 2.0
Cc1csc(NC(=O)c2ccoc2C)n1 | 0.0 | 25.0 | -0.1 | 0.4 | -2.7
CCCOC1(C(F)(F)F)NC(=O)N(c2cccc(Cl)c2)C1=O (centres undefined) | 13.2 | -10.6 | -9.4 | -6.5 | 21.0
COc1ccc(C(=O)Nc2cccc(OCc3cc(=O)n4c5c(sc4n3)CCCC5)c2)cc1OC | -0.2 | 5.8 | 3.2 | -1.7 | 1.7
NS(=O)(=O)c1ccc(NC(=O)/C=C/c2cccc(Cl)c2)cc1 | 0.2 | -9.1 | 14.7 | -2.5 | 0.6
COc1ccc(N2CCN(C(=O)c3cc4c(=O)n(Cc5cccnc5)ccc4nc3C)CC2)cc1 | 0.7 | 9.7 | 4.1 | -3.6 | 0.2
CCOC(=O)c1c(NC(=O)CSc2nnc(Cc3ccccc3)o2)sc(C(C)=O)c1C | -1.0 | -35.7* | -1.6 | -9.6 | 0.9
COc1ccc(/C(C)=N/Nc2ccc(C(=O)O)cc2)cc1OC | 0.0 | -31.3* | 0.4 | 7.5 | 3.2
O=C(NCCc1ccccc1)c1ccc(Cl)c([N+](=O)[O-])c1 | 1.3 | -36.4* | -3.1 | -2.5 | 1.6
COc1ccc(NS(=O)(=O)c2ccc(OC)c(NC(=O)CCC3CCCCC3)c2)cc1 | -0.1 | -35.5* | 13.5 | -3.7 | 4.9
COc1ccc(-c2ccc(C(=O)O)c(=O)[nH]2)cc1 | 0.0 | -30.1* | -2.7 | -2.5 | 5.3
CCC1CCCCN1C(=O)c1cc(COc2ccc(-n3cncn3)cc2)on1 (centres undefined) | -0.6 | -34.1* | 5.4 | -10.4 | 16.8
CCOC(=O)c1c(C)[nH]c(CCC(=O)Nc2cc(C)ccc2OC)c1C | 0.1 | -10.0 | 4.9 | -4.5 | 1.5
CCOc1ccccc1CNC(=O)c1ccc(Cn2c(=O)c3cccn3c3cccnc32)cc1 | 0.5 | 5.4 | -4.8 | 0.1 | 1.0
O=S(=O)(Nc1ccc(OC(F)(F)F)cc1)c1ccc(N2CCCCS2(=O)=O)cc1 | 2.4 | -19.0 | 9.7 | 0.9 | 29.2
COc1ccc(CCNC(=O)CSC2=Nc3ccccc3C3=NC(CCC(=O)NCc4ccccc4)C(=O)N23)cc1OC (centres undefined) | -0.1 | 11.9 | -3.4 | 4.4 | 0.3
CC(=O)Nc1ccc(S(=O)(=O)N2CCC(C(=O)c3ccc(Cl)cc3)CC2)cc1 | 0.4 | -44.5* | -3.3 | -8.6 | 6.5
COCc1nc2ccccc2n1CCOc1cccc(C)c1 | -0.4 | -4.0 | -9.4 | -0.1 | -1.4
